ST2 inh = inhibitors of human ST2 (IL1RL1) binding to IL-33, primary screen, biochemical, AlphaLISA. Interleukin-1 receptor-like 1 (Homo sapiens), Q01638. AlphaLISA ST2-Fc/biotin-IL-33 interaction, 1 h. inhibition, % for hits at 17 µM. 2.3% of 78,000 active. AID 1259354, 2018; in the data active = inhibition above about 30%
Target sequence (Q01638 whole entry, looked up): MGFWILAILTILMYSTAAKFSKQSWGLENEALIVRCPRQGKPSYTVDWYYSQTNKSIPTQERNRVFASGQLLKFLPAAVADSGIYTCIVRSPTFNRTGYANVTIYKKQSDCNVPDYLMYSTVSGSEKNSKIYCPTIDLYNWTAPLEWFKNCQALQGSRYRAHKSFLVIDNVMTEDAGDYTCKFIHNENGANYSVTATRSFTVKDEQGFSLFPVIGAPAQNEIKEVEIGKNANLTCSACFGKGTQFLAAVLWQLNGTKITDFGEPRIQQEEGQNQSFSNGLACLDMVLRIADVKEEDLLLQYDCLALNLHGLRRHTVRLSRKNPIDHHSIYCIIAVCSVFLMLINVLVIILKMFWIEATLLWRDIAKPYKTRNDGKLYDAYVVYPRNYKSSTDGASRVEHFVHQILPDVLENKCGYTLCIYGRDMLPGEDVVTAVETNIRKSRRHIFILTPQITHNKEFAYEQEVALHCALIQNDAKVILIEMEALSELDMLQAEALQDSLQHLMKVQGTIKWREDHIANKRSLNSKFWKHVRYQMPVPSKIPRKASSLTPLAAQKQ
Of the large screens only hits and unclear results are named; the others gave an inactive call; ! = not confirmed by another sample. The full list was thinned out, with hits kept by preference.

COc1cc(C(Nc2cccc(C)n2)c2ccc3ccc(C)nc3c2O)ccc1O (stereo unspecified)	none
CC(=O)Nc1ccc(NC2=CC(=NS(=O)(=O)c3ccc(C)cc3)c3ccccc3C2=O)cc1	ST2 inh 48%
Cc1nc(S(=O)(=O)c2ccccc2)c(N2CCCCC2)o1	none
O=c1[nH]c(Nc2ccc(Cl)cc2)nnc1Cc1ccccc1Cl	none
O=C(O)C1C2C=CC(C2)C1C(=O)Nc1ccc(F)cc1 (stereo unspecified)	none
O=C1OC(c2ccccc2Cl)=N/C1=C\C=C\c1ccccc1	ST2 inh 34%
Cc1cc(C)nc(N=Cc2nc(-c3ccc(Br)cc3)oc2O)c1	none
CCC1(C)Cc2ccccc2-c2c1c(=O)n(-c1ccc(C)cc1)c1nncn21 (stereo unspecified)	none
COc1cc(C=O)cc(C=O)c1O	none
O=C(C1CC1)N1CCc2cc(S(=O)(=O)NCc3ccc4c(c3)OCO4)ccc21	ST2 inh 36%
O[C@@H]1C[C@@H](c2nc(-c3ccncc3)no2)N(Cc2ccc(-c3ccccn3)cc2)C1	ST2 inh 33%
CC(C)(C)NCc1ccc([N+](=O)[O-])cc1	none
CCOc1ccc(CC(=O)Nc2ccccc2C(N)=O)cc1OCC	none
COCCCNC(=O)c1cccn2c(=O)c3cc4ccccc4cc3nc12	ST2 inh 30%
O=C1c2c(O)ccc(O)c2C(=O)c2c(NCCNCCO)ccc(NCCNCCO)c21	ST2 inh 82%
c1ccc(N=c2scc(-c3ccccc3)n2Cc2ccco2)cc1	ST2 inh 62%
COc1ccc(Oc2cccc(CN3CCOC4(CNCCOC4)C3)c2)cc1 (stereo unspecified)	none
Oc1oc(-c2ccc(Br)cc2)nc1C=Nc1ccccn1	none
COc1ccc(CNC(=O)C[C@@H]2CCNC[C@@H]2Cc2cc(-c3ccc(C(C)(C)C)cc3)on2)cc1	ST2 inh 47.0%
Cc1ccc(C2OC(=O)c3ccccc32)cc1Cl (stereo unspecified)	none
COc1ccc(C(O)=C2C(=O)C(=O)N(CCCN(C)C)C2c2cccs2)c(C)c1 (stereo unspecified)	none
COc1ccc(C(=O)Nc2ccccc2)cc1N	none
CCC1Oc2ccccc2N(CC(=O)NCCN2CCCC2)C1=O (stereo unspecified)	none
Cc1cccc(N=c2oc3ccc(Br)cc3cc2C(N)=O)c1	none
COc1ccc(-c2nn(-c3ccccc3C)cc2CNC2CCOCC2)cc1F	none
O=C(COc1ccc(Br)cc1)N1CCCC1	none
CCCCOc1ccc(C(=O)Nc2ccc(OCC)cc2[N+](=O)[O-])cc1	none
CCCN(CCC)CCCNC(=O)c1cc2cc3ccc(Cl)cc3nc2o1	none
CC(=O)NC[C@H]1O[C@@H](CO)[C@@H](O)[C@H]1N1CCN(c2ccccc2)CC1	ST2 inh 37%
CC(=O)c1ccc(NC(=O)N2C[C@@H]3C[C@H](C2)c2ccc(NC(=O)Nc4ccccc4)c(=O)n2C3)cc1	none
Fc1ccc(-c2ccc(Cn3ccnc3)cn2)c(Cl)c1	none
Cc1cccc(-c2cc(N3CCN(S(=O)(=O)c4cccc(Cl)c4)CC3)ncn2)c1	none
O=C(NCCN1CCOCC1)Nc1ccc(Cl)cc1	none
COc1ccccc1N1CCN([C@H]2[C@@H]3OC[C@@H](O3)[C@@H](NCc3ccc(OC(F)(F)F)cc3)[C@@H]2O)CC1	none
O=[N+]([O-])c1ccc(CSc2nc3ccccc3o2)cc1	ST2 inh 35.0%
CCCc1[nH]nc2c1C(c1ccccc1OCc1ccccc1)C(C#N)=C(N)O2 (stereo unspecified)	none
CC(=O)Nc1ccc(S(=O)(=O)NCc2ccccc2)cc1	none
Cc1nn(C)c(Cl)c1-c1c(-c2ccccc2)ncn1C1CC=CC1	none
CCN(CCNC(=O)CN1C(=O)/C(=C/c2ccccc2F)Sc2ccccc21)c1ccccc1	ST2 inh 42%
O=C(Nc1c(C(=O)Nc2cccc(F)c2)oc2ccccc12)c1ccc(F)c(F)c1	none
COCCN(Cc1cccs1)C(=O)C1CCCN1C(=O)C1CCCCC1 (stereo unspecified)	none
Fc1ccccc1OCCCOc1ccccc1F	none
Nc1nc2n(n1)C(c1ccco1)CC(c1ccc(F)cc1)N2 (stereo unspecified)	none
Cc1cc(NC(=O)c2cc(-c3ccc(Cl)c(Cl)c3)on2)no1	none
CCOC(=O)c1ccc2c(c1)N(Cc1cc(C)ccc1C)C(=O)CS2	none
CCOc1ccc(C(=O)Nc2ccc(C)c(OCc3cc(=O)n4cccc(C)c4n3)c2)cc1	none
Cn1cc(CN2CCC(OCc3cccnc3)CC2)c(-c2ccc(C3CCCCC3)cc2)n1	none
CCc1nn(-c2ccccc2)c(NC(=O)c2cccnc2OC)c1C	none
O=C1NCC2(CCCN(Cc3csc(-c4ccc(C(F)(F)F)cc4)n3)C2)O1 (stereo unspecified)	none
Cc1ccc2nc(-c3cc(N=Cc4cccc([N+](=O)[O-])c4)ccc3O)[nH]c2c1	ST2 inh 43%
CC(C)C(Cn1ccnc1)NC(=O)c1ccccc1N1CCOCC1 (stereo unspecified)	none
COc1ccc(NS(=O)(=O)c2ccc(NS(=O)(=O)c3ccccc3)cc2)nn1	none
COc1ccc(CNC(=O)c2cc(-c3ccc4c(c3)OCO4)on2)cc1	none
Cc1cc(C)n(CC(C)NCC2(c3cccc(F)c3)CCOCC2)n1 (stereo unspecified)	none
Cn1cc(NC(=O)CN2CCOC(Cc3ccccc3)C2)cn1 (stereo unspecified)	none
CN(C)c1ccc(NC(=O)CCC(=O)O)cc1	ST2 inh 51.0%
O=C(O)Cc1ccccc1[N+](=O)[O-]	none
CCC(Oc1ccc2c(c1)C(=O)CC(C)(C)O2)C(=O)NCc1ccco1 (stereo unspecified)	none
O=c1c(Oc2ccc(F)cc2)coc2c(O)c(O)ccc12	ST2 inh 41.0%
COc1ccccc1NC(=O)c1ccccc1F	none
CC(c1nnc(SCC(=O)O)n1-c1ccccc1)n1ccnc1 (stereo unspecified)	ST2 inh 31%
O=C(Nc1nc2ccccc2s1)c1cccc2ccccc12	none
Cc1ccc(OC(C)C(=O)Nc2sc3c(c2C(N)=O)CCCC3)cc1C (stereo unspecified)	none
NCCCNc1nc(-c2ccccc2O)nc2ccccc12	none
Oc1oc(-c2ccc(Br)cc2)nc1C=Nc1ccc(Cl)cn1	ST2 inh 42.0%
Cc1ccc(S(=O)(=O)N=C(Nc2ccccn2)c2ccccc2)cc1	none
O=C(CN1C(=O)CC(c2ccccc2)=Nc2ccccc21)Nc1cccc(Cl)c1	none
Cn1c2c(c(=O)[nH]c1=O)C(c1ccc([N+](=O)[O-])o1)C1=C(N2)c2ccccc2C1=O (stereo unspecified)	none
O=[N+]([O-])c1ccc(-c2cnc(-c3ccccc3)nc2)cc1	none
CCOc1ccc(/C=c2\sc3n(c2=O)CN(c2ccc4c(c2)OCO4)CN=3)cc1	ST2 inh 31%
COc1ccccc1CNC(=O)c1ccc2nc3c(cc2c1)CCS3	none
CN(Cc1ccc(Sc2nncn2C)o1)C1CCCN(Cc2ccccc2F)C1 (stereo unspecified)	none
COc1ccc(Nc2nc(Nc3ccc(OC)cc3)c([N+](=O)[O-])cc2[N+](=O)[O-])cc1	none
COc1ccc(S(=O)(=O)NC(C)c2ccccc2)cc1OC (stereo unspecified)	none
COCCCNC(=O)C1CCN(CC(C)C)CC1	none
COc1ccc(C(=O)NC2CC(=O)N(CC(C)(C)C)C2)c(OC)c1OC (stereo unspecified)	none
CN(Cc1cc(C2CC2)n[nH]1)C(=O)CCc1cn2ccccc2n1	none
Cc1ccc(-c2cc3c(nn2)-c2ccccc2C3=O)cc1	ST2 inh 34%
Cc1cc(OCC(=O)Nc2sc3c(c2C(N)=O)CCCC3)ccc1Br	none
Oc1oc(-c2ccccc2)nc1C=Nc1cccc(Cl)c1	none
CNC(=O)N1C(=O)C(=O)c2ccccc21	none
Fc1ccc(C2Nc3ccc(Cl)cc3C3C=CCC32)cc1 (stereo unspecified)	none
O=C(NCCc1c[nH]c2ccccc12)c1ccc2nc3ccc(Cl)cc3c(=O)n2c1	none
CCOc1ccccc1/C=C1\N=C(c2ccc(OC)c([N+](=O)[O-])c2)OC1=O	none

Screening data from PubChem BioAssay.
